Records with an inconclusive call do not appear. The source made the active and inactive calls. Calls come from the whole dose curve; as a rule, active = well fitted curve in the direction sought with a large enough effect; inconclusive = small, poorly fitted or top-dose-only effect, or another doubt; inactive = no such curve, though single readings can be large; an effect the other way counts as inactive or inconclusive.
Legend:
[1] = Cellular Toxicity (caspase-3) Hek293 (AID 664);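 note: cells exposed to compound for 16 h at 37 °C before readout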
In short: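 HEK293 cells were exposed to compounds in complete medium for 16 hr at 37 °C, then caspase-3/7 activity was read by Caspase-Glo 3/7 luminescence after 20 min at room temperature. Data normalized to DMSO and 100 uM tamoxifen; AC50 from Hill fits.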

[2] = Cellular Toxicity (caspase-3) N2a (AID 665);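 note: compound exposure lasted 16 h at 37 °C before readout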
In short: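 Mouse N2a neuroblastoma cells (1500/well) were treated with compounds for 16 h at 37 °C, then caspase-3/7 activity was read by Caspase-Glo luminescence after 1 h at room temperature. Data were normalized to DMSO and 10 uM staurosporine; AC50 from Hill fits.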

[3] = Cellular Toxicity (caspase-3) NIH 3T3 (AID 666);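 note: caspase signal read after 16 h compound exposure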
In short: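 Mouse NIH 3T3 fibroblasts (1000 cells/well) were treated with compound for 16 hr at 37°C in complete medium; caspase-3/7 activity was read by Caspase-Glo luminescence. Normalized to DMSO and 100 uM tamoxifen; AC50 from Hill fits.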

[4] = Cellular Toxicity (caspase-3) Renal Proximal Tubule (AID 667);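 note: cells exposed to compound for 16 hours at 37 °C before detection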
In short: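 Primary rat proximal tubule cells, 1000/well, 5 h plating at 37 °C, then compound 16 h at 37 °C. Caspase-Glo 3/7 reagent, 1 h RT, luminescence. Normalized to DMSO (basal) and 10 uM staurosporine (100%); Hill-fit AC50.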

[5] = MultiTox-Fluor Cytotoxicity Assay - LYMP1-001 - Dead Cells (AID 946)
In short: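 AC50 from Hill fit of concentration-response; data normalized to DMSO (basal) and 15 uM tetraoctylammonium bromide (100%). LYMP1-001 lymphoblastoid cells, 2500/well, 16 hr compound at 37 C; dead-cell protease fluorescence, Ex/Em 485/520.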

[6] = MultiTox-Fluor Cytotoxicity Assay - LYMP1-001 - Live Cells (AID 947)
[7] = Cell Viability - LYMP1-002 - Assay at 16 hr (AID 948)
In short: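 Human lymphoblastoid cells (LYMP1-002), 2500/well, were preincubated 5 hr at 37 C, then exposed to compounds for 16 hr at 37 C in complete medium. Cellular ATP was read by CellTiter-Glo luminescence after 30 min at room temperature; AC50 from Hill fits.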

[8] = MultiTox-Fluor Cytotoxicity Assay - LYMP1-002 - Live Cells (AID 955)
In short: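 Human lymphoblastoid LYMP1-002 cells, 2500/well in complete medium, rested 5 hr at 37 C, then exposed to compounds for 16 hr at 37 C. Live-cell protease cleavage of GF-AFC read by fluorescence (Ex/Em 405/510) after 60 min at room temperature; AC50 from Hill fits.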

[9] = MultiTox-Fluor Cytotoxicity Assay - LYMP1-002 - Dead Cells (AID 960); note: nearly all actives have a fitted effect of over 60% in size
In short: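 Human lymphoblastoid cells (LYMP1-002), 2500/well in complete medium, were exposed to compounds for 16 hr at 37 C. Dead-cell protease activity was read as bis-AAF-R110 fluorescence (Ex/Em 485/520), normalized to DMSO and 15 uM tetraoctylammonium bromide; AC50 from Hill fits.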

[10] = MultiTox-Fluor Cytotoxicity Assay - LYMP1-003 - Dead Cells (AID 961); note: nearly all actives have a fitted effect of over 70% in size
In short: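 Human lymphoblastoid LYMP1-003 cells (2500/well) were treated with compounds for 16 hr at 37 C in complete medium. Dead-cell protease release was read by bis-AAF-R110 fluorescence (Ex/Em 485/520). AC50 came from Hill fits, normalized to DMSO and 15 uM tetraoctylammonium bromide.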

[11] = MultiTox-Fluor Cytotoxicity Assay - LYMP1-003 - Live Cells (AID 962);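 note: cytotoxic hits lower the live-cell protease signal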
In short: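 LYMP1-003 human lymphoblastoid cells (2500/well) in complete medium were preincubated 5 hr at 37 C, then exposed to compounds for 16 hr at 37 C. Live-cell protease cleavage of GF-AFC read by fluorescence (Ex/Em 405/510); AC50 from Hill fits.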

[12] = Cell Viability - LYMP1-003 - Assay at 24 hr (AID 963)
In short: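 Human lymphoblastoid LYMP1-003 cells (2500/well) were rested 5 hr at 37 C, then exposed to compounds in complete medium for 24 hr at 37 C. Cellular ATP was quantified by CellTiter-Glo luminescence, and AC50 values came from Hill fits of concentration-response data.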

[13] = Cell Viability - LYMP1-003 - Assay at 40 hr (AID 964); note: series mostly up to about 92 µM; nearly all actives have a fitted effect of over 60% in size
In short: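 Human lymphoblastoid LYMP1-003 cells, 2500/well in complete medium, rested 5 hr at 37 C, then exposed to compounds for 40 hr at 37 C. Viability read as intracellular ATP by CellTiter-Glo luminescence; AC50 from Hill fits of concentration-response data.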

[14] = Cell Viability - LYMP2-003 (AID 965);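 note: cells exposed to compounds for 24 h before reading; nearly all actives have a fitted effect of over 50% in size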
In short: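 Human lymphoblastoid cells (2500/well) were pre-incubated 5 hr at 37 C, then exposed to compounds over a concentration range for 24 hr at 37 C. Intracellular ATP was read by CellTiter-Glo luminescence; AC50 came from Hill-equation fits.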

[15] = Cell Viability - LYMP2-004 (AID 966); note: nearly all actives have a fitted effect of over 65% in size
In short: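 Human lymphoblastoid cells (2500/well) in complete medium were treated with compounds for 24 hr at 37 C, then intracellular ATP was measured by CellTiter-Glo luminescence. AC50 values came from Hill-equation fits of concentration-response data.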

[16] = Cell Viability - LYMP2-005 (AID 967); note: series mostly up to about 92 µM
In short: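 CellTiter-Glo luminescence (cellular ATP) read-out; LYMP2-005 lymphoblastoid cells, 2500/well, 5 h pre-incubation, then 24 h compound exposure at 37 C in complete medium. Tetraoctylammonium bromide positive control; AC50 by standard Hill fit.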

[17] = Cell Viability - LYMP2-009 (AID 968); note: series mostly up to about 92 µM; nearly all actives have a fitted effect of over 55% in size
[18] = Cell Viability - LYMP2-011 (AID 969); note: nearly all actives have a fitted effect of over 60% in size
In short: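 Human lymphoblastoid cells (2500/well) were plated in complete medium, preincubated 5 hr at 37 C, then exposed to compounds for 24 hr at 37 C. Intracellular ATP was read by CellTiter-Glo luminescence, and AC50 came from Hill-equation concentration-response fits.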

[19] = Cell Viability - LYMP2-013 (AID 970); note: series mostly up to about 92 µM; nearly all actives have a fitted effect of over 55% in size
In short: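 Human lymphoblastoid cells, 2500/well, were preincubated 5 hr at 37 C, then treated with compounds for 24 hr at 37 C in complete medium. Intracellular ATP was read by CellTiter-Glo luminescence; AC50 from Hill-equation fits of concentration-response data.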

[20] = Cell Viability - LYMP2-015 (AID 971); note: nearly all actives have a fitted effect of over 55% in size
In short: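 Human lymphoblastoid cells (2500/well) in complete medium were preincubated 5 hr at 37 C, then compound-treated 24 hr at 37 C. Intracellular ATP was read by CellTiter-Glo luminescence after 30 min at room temperature; AC50 came from Hill-equation concentration-response fits.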

[21] = Cell Viability - LYMP2-017 (AID 972); note: series mostly up to about 92 µM; nearly all actives have a fitted effect of over 55% in size
In short: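 Human lymphoblastoid cells (2500/well) were seeded in complete medium, held 5 hr at 37 C, then exposed to compounds for 24 hr at 37 C. Intracellular ATP was read by CellTiter-Glo luminescence after 30 min at room temperature, with AC50 values from Hill-equation fits.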

[22] = Cell Viability - LYMP2-021 (AID 974)
In short: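 Human lymphoblastoid cells (2500/well) were preincubated 5 hr at 37 C, then exposed to compounds for 24 hr at 37 C in complete medium. Intracellular ATP was read by CellTiter-Glo luminescence; AC50 came from Hill-equation fits of concentration-response data.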

Measured: Potency

CCOc1cc(C=O)ccc1O
inactive: all assays above
